Results filed as inconclusive are left out. Active and inactive are the calls of the source. Calls follow the shape of the dose curve; as a rule, active = well fitted activation curve with a large enough effect; inconclusive = small, poorly fitted or top-dose-only effect; inactive = no such curve, though single readings can be large or run the other way.
Assay: qHTS Assay for NPC1 Promoter Activators: Hit Validation Using Renila Luciferase Read-Out for NPC1
Conditions: Huh7 NPC1 promoter-luciferase reporter, luminescence, 24 h; series mostly up to 76.9 µM
Description: Niemann Pick Type C (NPC) is a rare neurodegenerative lipidosis that is characterized by lipid storage in the endosomal/lysosomal system. Treatment modalities for this devastating disease are currently non-existent due to the severe obstacles associated with accessing the central nervous system with proteins or genes. The majority of mutations causing NPC disease are missense mutations that are distributed throughout the length of the NPC1 protein, with the most prevalent being the I1061T allele. Although NPC1 mutant proteins may be functional, they are typically trapped in the ER due to misfolding. […] We have developed and optimized a cell based renilla luciferase reporter assay in 1536 well format for the identification of up-regulators of the mutant Rab9 promoter. This assay presents data on the validation of hits from the primary screen, which used a firefly luciferase read-out. NIH Chemical Genomics Center [NCGC] NIH Molecular Libraries Probe Production centers Network [MLPCN] MLPCN Grant: MH089375 Assay Submitter (PI): Yiannis A. Ioannou
Huh7 cells stably expressing NPC promoter-luciferase will be seeded at 1,500 cells/well in 5 uL in 1,536-well white opaque plates with 23 nL/well of compound in DMSO solution. The assay plates will be incubated at 37 deg C for 24 hours, after which 3 uL/well BriteLite plus luciferase detection reagent mixture (Perkin Elmer) will be added. Luminescence signal will be measured in a ViewLux plate reader (Perkin Elmer) after a 10 minute incubation at the room temperature.

Potency, inactive:
Cc1ccc(NC(=O)c2c(O)c3ccccc3n(C)c2=O)nc1
CCN(Cc1nc2cc(Cl)ccc2c(=O)[nH]1)C(=O)C1CC(=O)N(c2cccc3ccccc23)C1 (stereo not given)
O=C(CCN1C(=O)c2ccccc2C1=O)Nc1ccc(-c2nc3ccccc3s2)cc1
FC(F)(F)c1ccc(Nc2nnnc3ccccc23)cc1
Cc1cccc(NC(=O)CSc2nc3ccccc3o2)c1
Cc1ccc(NC(=O)COC(=O)C2C3CC4OC(=O)C2C4C3)cc1Cl (stereo not given)
COc1cccc(NC(=O)CN2C(=O)CSc3ccc(S(=O)(=O)N4CCC(C)CC4)cc32)c1
O=C(C[N+]1(CC#Cc2ccccc2)CCCCC1)c1ccccc1
Fc1ccc(-c2nc3nc4ccccc4nc3n2Cc2ccco2)cc1
S=C1NCN(CCc2ccccc2)CN1Cc1ccccc1
CN(C)C(=O)[C@H]1C[C@H]1[C@@H](O)[C@H](CO)NC(=O)[C@H](COCc1ccccc1)NC(=O)OC(C)(C)C
CCOc1cc(C2C(C#N)=C(N)Oc3n[nH]c(C)c32)ccc1OCCN1CCOCC1 (stereo not given)
Cc1ccc(C(=O)c2cncc(Br)c2)cc1
COc1ccc(NC(=O)Nc2ccc(Cc3ccncc3)cc2)cc1OC
O=C(N/N=C/c1ccc(-c2ccc(Br)cc2)o1)c1ccc2c(c1)OCO2
C=CCn1c(C)nnc1SCC(=O)Nc1nccs1
CCN(CC(=O)N(CC(C)C)c1c(N)n(CC(C)C)c(=O)[nH]c1=O)Cc1nc2ccccc2c(=O)[nH]1
O=CN1CCN(C(=O)c2ccccc2Cl)CC1
CN(C)C(CNC(=O)CNC(=O)c1ccc2ccccc2c1)c1ccccc1 (stereo not given)
Cc1ccc(C(=O)Nc2nnc(S(=O)(=O)N3CCOCC3)s2)cc1
Cc1ccc(NC(=O)c2ncc(Cl)c(Cl)c2Cl)cc1C
CCOC(=O)c1ccc(NC(=O)Oc2cc(C)c(Cl)cc2C(C)C)cc1
COc1ccc(-n2cc(-c3ccc(Cl)cc3)[nH]c2=S)cc1
O=C(NCCSCc1c(F)cccc1Cl)c1ccc(CN2CCOCC2)cc1
Cc1ccc(C)c(Nc2cc(C)nc3ncnn23)c1
O=C(NC1CCCC1)C(c1ccc(F)cc1)N(C(=O)c1csnn1)c1ccccc1 (stereo not given)
Cc1nc(SCC(=O)NC(=O)NC(C)(C)C)nc(C)c1C
COc1ccccc1NC(=S)NCc1ccc(Cl)cc1
CCOC(=O)CSc1nc2cc3c(cc2cc1C#N)OCO3
Cn1c(SCc2ccccc2)nnc1-c1cnccn1
Cc1ccc(C(=O)c2cn[nH]c2-c2ccccc2O)cc1
Cc1cccc(N2CCN(C(=S)c3ccccc3)CC2)c1
O=C(c1cccc(Oc2ccc([N+](=O)[O-])cc2)c1)N1CCOCC1
CCOc1cc(C(=O)N=c2sccn2C)ccc1OC(F)F
Cn1c(CCN2CCN(c3ccccc3)CC2)nc2cc(NC(=O)c3ccco3)ccc21
COC(=O)c1sccc1NC(=S)OC
Cc1ccc2c(c1)sc1nc(=O)n(-c3ccccc3)c(=O)n12
NC(=O)C1(NC(=O)[C@@H]2CC3(CC(c4cccc(NC(=O)[C@@H]5CCC(=O)N5)c4)=NO3)CN2C(=O)c2ccccc2)CC1 (stereo not given in full)
CCOC(=O)C1(Cc2cccc(Cl)c2)CCCN(C(=O)CCSC)C1 (stereo not given)
COc1ccccc1OCCCC(=O)NCc1ccco1
